Measurements as given in PubChem BioAssay.
Inconclusive results are not listed. Active and inactive are the calls of the source. Unless noted, cut-off not given; nearly all actives show AC50 up to about 26 µM.

Experiments:
[1] = viability loss in pontine glioma line – cell-based, SU-DIPG-XVII, MIPE5.0, CellTiter-Glo, qHTS, dose response (AID 1347060); settings: CellTiter-Glo ATP luminescence;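 on AC50: cells exposed to compound for 48 hours before viability readout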
[2] = viability loss in pontine glioma line – cell-based, SU-DIPG-XIII, MIPE5.0, CellTiter-Glo, qHTS, dose response (AID 1347064; cut-off not given, nearly all actives have AC50 up to about 23 µM;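 on AC50: cells exposed to compound for 48 hours before the viability read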); settings: CellTiter-Glo ATP luminescence
[3] = JHH-DIPG-1 glioma cell viability, MIPE5.0 library, CellTiter-Glo luminescence, qHTS (AID 1347067); settings: JHH-DIPG-1 glioma viability, CellTiter-Glo ATP luminescence;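 further: cells exposed to compound for 48 hours before readout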
[4] = growth inhibition, single agent or in combination, cell-based, chromothripsis tumors, cisplatin or BGB combos (AID 1671449; in the data active means inhibition above about 80%;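 further: cells exposed for 96 hours; 0% = vehicle DMSO and 100% = killing by high DMSO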); settings: LFS_MB_P medulloblastoma cells
[5] = growth inhibition, single agent and combos, cell-based, chromothripsis tumors, cisplatin or BGB combos (AID 1671450; in the data active means inhibition above about 80%;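 further: cells exposed to compound for four days; 0% = vehicle DMSO and 100% = cell killing by high DMSO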); settings: HDN33 neuroblastoma cells, stronger effect = higher value
[6] = growth inhibition, single agents and combos, ICB984, cell-based, cisplatin or BGB combos, synergistic combos for chromothripsis tumors (AID 1671451; call rule not given here;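 further: cells exposed for 96 hours before readout; 0% = vehicle DMSO and 100% = killing by high DMSO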); settings: ICB984 medulloblastoma cells, drug combinations, stronger effect = higher value
[7] = growth inhibition, single agents and combos, LFS_MB_1R, cell-based, cisplatin or BGB combos, synergistic combos for chromothripsis tumors (AID 1671452; in the data active means inhibition above about 80%;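 further: cells exposed for 96 hours before readout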); settings: LFS_MB_1R medulloblastoma cells, stronger effect = higher value
[8] = growth inhibition, single agents and combos, HTB85, cell-based, BGB or cisplatin IC20 combos, synergistic combos for chromothripsis tumors (AID 1671453; in the data active means inhibition above about 80%;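 further: cells exposed for 96 hours before readout; 0% = vehicle DMSO and 100% = high DMSO killing control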); settings: HTB85 osteosarcoma cells, drug combinations, stronger effect = higher value
[9] = growth inhibition, single agents and combos, CRL2098, cell-based, BGB or cisplatin IC20 combos, synergistic combos for chromothripsis tumors (AID 1671454; in the data active means inhibition above about 80%;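 further: cells exposed for 96 h before readout; 0% = vehicle DMSO and 100% = killing by high DMSO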); settings: CRL2098 osteosarcoma cells, drug combinations, stronger effect = higher value
[10] = growth inhibition, single agents and combos, HD-MB03, cell-based, BGB or cisplatin IC20 combos, synergistic combos for chromothripsis tumors (AID 1671455; in the data active means inhibition above about 83%;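 further: 0% = vehicle DMSO and 100% = high DMSO as cytotoxic control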); settings: HD-MB03 medulloblastoma cells, stronger effect = higher value
[11] = growth inhibition, single agents and combos, UWB1.289, cell-based, BGB or cisplatin combos, synergistic combos for chromothripsis tumors (AID 1671456; in the data active means inhibition above about 80%;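 further: cells exposed to compound for four days; 0% = vehicle DMSO and 100% = killing by high DMSO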); settings: UWB1.289 ovarian carcinoma cells, stronger effect = higher value
[12] = growth inhibition, single agents and combos, LFS_MB_2R, cell-based, cisplatin combos, synergistic combos for chromothripsis tumors (AID 1671457; in the data active means inhibition above about 80%;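 further: cells exposed to compound for four days before readout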); settings: LFS_MB_2R medulloblastoma cells, stronger effect = higher value
[13] = growth inhibition, MDA-MB-436, cell-based, BGB or cisplatin combos, synergistic combos for chromothripsis tumors (AID 1671458; call rule not given here;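 further: cells exposed for 96 hours; 0% = vehicle DMSO and 100% = killing by high DMSO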); settings: MDA-MB-436 breast carcinoma growth inhibition, drug combinations, stronger effect = higher value
[14] = UWB1.289_BRCA1 ovarian cancer growth, cell-based, BGB or cisplatin combinations (AID 1671459; in the data active means inhibition above about 80%); settings: UWB1.289 BRCA1 ovarian carcinoma, drug combinations, stronger effect = higher value
[15] = drug combination toxicity in non-malignant astrocytes – cell-based, BGB or cisplatin IC20 combos, cytotoxicity control for chromothriptic childhood tumor combination screen (AID 1671460; in the data active means inhibition above about 80%;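 further: cells exposed to compounds for 96 hours before viability readout; 0% = vehicle and 100% = killing control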); settings: Human astrocytes, viability inhibition, drug combinations, at 0.5 µM, stronger effect = higher value
[16] = BT084 cell growth, single and combined drugs, ICGC_MB145, cisplatin and BGB IC40 combos (AID 1671461; in the data active means inhibition above about 80%;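 further: cells exposed to drugs for 96 hours; 0% = vehicle DMSO and 100% = high DMSO full killing control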); settings: BT084 medulloblastoma cells, drug combinations, stronger effect = higher value
[17] = RCMB18 cell growth, single agent and combined, cisplatin and BGB IC40 combos (AID 1671462; in the data active means inhibition above about 80%;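 further: cells exposed to compound for four days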); settings: RCMB18 medulloblastoma cells, stronger effect = higher value
[18] = CRL1545 cell growth, single agent and combined, cisplatin and BGB IC20 combos (AID 1671464; in the data active means inhibition above about 80%;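 further: cells exposed to compound for 96 hours before readout; 0% = vehicle DMSO and 100% = high DMSO killing control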); settings: CRL1545 osteosarcoma cells, stronger effect = higher value
[19] = growth inhibition of DIPG cells – cell-based, MIPE5.0 library, qHTS (AID 1347068; cut-off not given, nearly all actives have IC50 up to about 30 µM;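 on IC50: cells exposed to compound for 48 hours before viability readout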); settings: SU-DIPG-XXV viability
[20] = viability loss with induced miR-34 in A549 – imaging, A549 dox-inducible miR-34, nuclei and caspase counts, primary screen (AID 1347080;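 active means compounds whose cell count with miR-34 switched on is under 0.7 times the count with it off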); settings: A549 miR-34 inducible, Hoechst nuclei count, 48 h
[21] = MELAS cybrid and Rieske KO viability enhancers – cell-based, MELAS cybrids, Rieske KO mouse fibroblasts, CellTiter-Glo, primary screen (AID 1508586;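 active means mean z-score across replicates of 1.96 or higher in either the MELAS or the Rieske mutant cell line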;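 further: z relative to plate mean and SD of compound and empty wells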); settings: low glucose
[22] = viability loss in pontine glioma line – cell-based, SU-DIPG-XXV, MIPE5.0, CellTiter-Glo, qHTS, dose response (AID 1347065); settings: CellTiter-Glo ATP luminescence;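 further: cells exposed to compound for 48 hours before ATP readout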
[23] = measured here: combination with BGB IC40, at 0.05 µM
[24] = measured here: with BGB IC20 combination, at 0.5 µM
[25] = measured here: with cisplatin IC20 combination, at 0.5 µM
[26] = measured here: combination with cisplatin, at 0.5 µM
[27] = measured here: combination with cisplatin, at 5 µM

O=C(CCCCCCNC(=O)c1cnc(N(c2ccccc2)c2ccccc2Cl)nc1)NO
AC50 [1]: 8.33 µM (active)
AC50 [2]: 3.72 µM (active)
AC50 [3]: 7.42 µM (active)
inhibition ([4]; at 0.5 µM, stronger effect = higher value): -18.4% (inactive)
inhibition ([4]; measured here: combination with BGB IC20, at 0.005 µM): -0.623%
inhibition ([4]; measured here: combination with BGB IC40, at 0.005 µM): -22.7%
inhibition [4, 23]: -0.542%
inhibition ([4]; measured here: combination with cisplatin, at 0.5 µM, stronger effect = higher value): -15.1%
inhibition ([4]; measured here: combination with cisplatin, at 5 µM, stronger effect = higher value): 99.5%
inhibition ([5]; BGB combo, at 5 µM): 50.4%
inhibition ([5]; at 0.5 µM): 18.7% (inactive)
inhibition ([5]; cisplatin combo, at 5 µM): 56.8%
inhibition [5, 24]: 15.8%
inhibition [5, 25]: 22.8%
inhibition ([5]; single agent, at 5 µM): 62.1%
inhibition ([6]; BGB IC20 combo, at 0.005 µM): 12.6%
inhibition ([6]; BGB IC40 combo, at 0.005 µM): -39.2%
inhibition ([6]; BGB IC40 combo, at 0.05 µM): 39.9%
inhibition ([6]; at 0.5 µM): -20.1% (inactive)
inhibition ([6]; cisplatin combo, at 0.05 µM): 37.5%
inhibition ([6]; cisplatin combo, at 0.5 µM): -17.2%
inhibition ([6]; cisplatin combo, at 5 µM): -24.9%
inhibition ([6]; measured here: 5 uM single agent, at 5 µM): -20.1%
inhibition ([7]; at 0.5 µM): -5.6% (inactive)
inhibition [7, 23]: -9.58%
inhibition [7, 26]: -15.4%
inhibition [7, 27]: 66.7%
inhibition ([8]; at 0.5 µM): -4.65% (inactive)
inhibition ([8]; measured here: with BGB IC20, at 0.5 µM): -17.2%
inhibition ([8]; measured here: with BGB IC20, at 5 µM): 33.1%
inhibition ([8]; measured here: with cisplatin IC20, at 0.5 µM): -7.92%
inhibition ([8]; measured here: with cisplatin IC20, at 5 µM): 47.7%
inhibition ([8]; single agent, at 5 µM): 54%
inhibition ([9]; at 0.5 µM): -36.3% (inactive)
inhibition ([9]; measured here: combination with BGB at IC20, at 0.5 µM): -46.5%
inhibition ([9]; measured here: combination with cisplatin at IC20, at 0.5 µM): -0.706%
inhibition ([10]; at 0.5 µM): 7.2% (inactive)
inhibition ([10]; measured here: combo with BGB at IC20, at 0.5 µM): -0.477%
inhibition ([10]; measured here: combo with cisplatin at IC20, at 0.5 µM): 8.58%
inhibition ([11]; at 0.5 µM): 8.33% (inactive)
inhibition ([11]; measured here: inhibition with BGB combination, at 0.05 µM): -28.3%
inhibition ([11]; measured here: inhibition with cisplatin combination, at 0.05 µM): -17.7%
inhibition ([12]; at 0.5 µM): -16.9% (inactive)
inhibition [12, 26]: -6.73%
inhibition [12, 27]: 81%
inhibition ([13]; at 0.5 µM): -11.7% (inactive)
inhibition ([13]; measured here: BGB combination, at 0.5 µM): -16.5%
inhibition ([13]; measured here: BGB combination, at 5 µM): 16.3%
inhibition ([13]; measured here: cisplatin combination, at 0.5 µM): -18%
inhibition ([13]; measured here: cisplatin combination, at 5 µM): 30.9%
inhibition ([14]; BGB combination, concentration series, at 5 µM): 70.5%
inhibition ([14]; at 0.5 µM): 15.1% (inactive)
inhibition ([14]; cisplatin combination, concentration series, at 5 µM): 83%
inhibition [15]: 10.7% (inactive)
inhibition ([15]; measured here: combo with BGB IC20): 11.7%
inhibition ([15]; measured here: combo with cisplatin IC20): 14%
inhibition ([16]; at 0.5 µM): 2.48% (inactive)
inhibition ([16]; cisplatin combination, at 0.5 µM): 7.21%
inhibition ([16]; cisplatin combination, at 5 µM): 78.9%
inhibition ([16]; measured here: BGB IC40 combination 0.05 uM, at 0.05 µM): -0.825%
inhibition ([16]; single agent, at 5 µM): 65%
inhibition ([17]; at 0.5 µM): -4.94% (inactive)
inhibition ([17]; cisplatin combo, at 5 µM): 64.2%
inhibition ([17]; measured here: BGB IC40 combination, at 0.05 µM): -4.49%
inhibition [17, 26]: 5.58%
inhibition ([17]; single agent, at 5 µM): 31.8%
inhibition ([18]; at 0.5 µM): 32.3% (inactive)
inhibition [18, 24]: 16.7%
inhibition [18, 25]: 40.1%
inhibition ([18]; single agent, at 0.05 µM): -5.85%
inhibition ([18]; single agent, at 5 µM): 88.6%

Cc1ccc(C2=Nc3ccc(Cl)cc3OC2)cc1
outcome [1]: inactive
outcome [2]: inactive
outcome [19]: inactive

CONC(=O)Nc1ccc(-c2sc3c(c2CN(C)Cc2ccccc2)c(=O)n(-c2ccccc2)c(=O)n3Cc2c(F)cccc2F)cc1
outcome [1]: inactive
outcome [2]: inactive
outcome [19]: inactive

CC(C)N(C[C@H]1O[C@@H](n2cnc3c(N)ncnc32)[C@H](O)[C@@H]1O)C1CC(CCc2nc3ccc(C(C)(C)C)cc3[nH]2)C1 (stereo not given in full)
outcome [1]: inactive
outcome [2]: inactive
outcome [3]: inactive
outcome [19]: inactive

Cc1c(F)cc(C(=O)NC2CC2)cc1-c1ccc(C(=O)NCC(C)(C)C)cn1
outcome [1]: inactive
outcome [2]: inactive
outcome [3]: inactive
outcome [19]: inactive
fold change ([20]; stronger effect = lower value, cell number ratio, induced over uninduced): 0.832 (inactive)
fold change ([20]; measured here: relative caspase fold change +Dox/-Dox): 0.447
cell count ([20]; measured here: total cells with miR-34 induction, stronger effect = lower value): 7400
cell count ([20]; measured here: total cells without miR-34 induction): 8890
z-score ([21]; MELAS cybrid survival, CellTiter-Glo 48 h, stronger effect = higher value): -0.46 (inactive)
z-score ([21]; Rieske KO mouse fibroblast survival, CellTiter-Glo 72 h): 0.488

Cc1noc(-c2ccc(-c3ccc(C4(C(=O)O)CC4)cc3)cc2)c1NC(=O)O[C@H](C)c1ccccc1
AC50 [1]: 23.5 µM (active)
AC50 [22]: 23.5 µM (active)

CS(=O)(=O)c1ccc([C@@H](CC2CCCC2)C(=O)Nc2nccs2)cc1
outcome [1]: inactive
outcome [2]: inactive
outcome [3]: inactive
IC50 [19]: 13.2 µM (active)

CCOC(=O)c1ccnc(CNCC(=O)N(CC)CCN(C)C)c1
outcome [1]: inactive
outcome [2]: inactive
outcome [19]: inactive

CCN(CC)C(=O)Cc1csc(NS(=O)(=O)c2cccc(Cl)c2C)n1
outcome [1]: inactive
outcome [22]: inactive

Cc1cccc(Nc2nc(N[C@@H]3CCCC[C@@H]3N)ncc2C(N)=O)c1
AC50 [1]: 18.6 µM (active)
AC50 [22]: 18.6 µM (active)

CON(C)C(=O)N1N=C(c2cc(F)ccc2F)S[C@@]1(CCCN)c1ccccc1
AC50 [1]: 0.00525 µM (active)
AC50 [22]: 0.00934 µM (active)

CC#Cc1cncc(-c2ccc3c(c2)[C@@]2(N=C(C)C(N)=N2)C2(CCC(OC)CC2)C3)c1 (stereo not given in full)
outcome [1]: inactive
outcome [2]: inactive
outcome [19]: inactive

CC(C)Oc1ccc(-c2nc(-c3cccc4c3CC[C@@H]4NCCO)no2)cc1C#N
AC50 [1]: 20.9 µM (active)
AC50 [22]: 16.6 µM (active)

CC(C)=CCC[C@](C)(O[C@@H]1O[C@H](CO[C@@H]2O[C@H](CO)[C@@H](O)[C@H](O)[C@H]2O)[C@@H](O)[C@H](O)[C@H]1O)[C@H]1CC[C@]2(C)[C@@H]1[C@H](O)C[C@@H]1[C@@]3(C)CC[C@H](O[C@@H]4O[C@H](CO)[C@@H](O)[C@H](O)[C@H]4O[C@@H]4O[C@H](CO)[C@@H](O)[C@H](O)[C@H]4O)C(C)(C)[C@@H]3CC[C@]12C
outcome [1]: inactive
outcome [2]: inactive
outcome [3]: inactive
outcome [19]: inactive

CCS(=O)(=O)c1ccc2oc(-c3ccc4ccccc4c3)nc2c1
outcome [1]: inactive
outcome [2]: inactive
outcome [19]: inactive

CC(C)[C@](O)(c1ccc2cc(OC(F)F)c(OC(F)F)cc2c1)c1cn[nH]n1
outcome [1]: inactive
outcome [22]: inactive
outcome [3]: inactive
outcome [19]: inactive

Cc1c(-c2ccnn2C)cc(C(=O)NCc2ccc(S(C)(=O)=O)cn2)c(=O)n1-c1cccc(C(F)(F)F)c1
outcome [1]: inactive
outcome [22]: inactive
outcome [3]: inactive
